Cruzain inh noDet – blocks cruzain activity in detergent-free assay. P25779. purified cruzain, Z-FR-AMC fluorescence, no detergent. Potency, µM, without a hit: max response, negative = inhibition, hits mostly inhibitors. 200,000 compounds, 2.3% hits. AID 1476;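 note: plate controls were enzyme without inhibitor for no effect and buffer without enzyme for full effect; nearly all actives have a fitted effect of over 40% in size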
Target sequence (P25779 123-467 limits assumed): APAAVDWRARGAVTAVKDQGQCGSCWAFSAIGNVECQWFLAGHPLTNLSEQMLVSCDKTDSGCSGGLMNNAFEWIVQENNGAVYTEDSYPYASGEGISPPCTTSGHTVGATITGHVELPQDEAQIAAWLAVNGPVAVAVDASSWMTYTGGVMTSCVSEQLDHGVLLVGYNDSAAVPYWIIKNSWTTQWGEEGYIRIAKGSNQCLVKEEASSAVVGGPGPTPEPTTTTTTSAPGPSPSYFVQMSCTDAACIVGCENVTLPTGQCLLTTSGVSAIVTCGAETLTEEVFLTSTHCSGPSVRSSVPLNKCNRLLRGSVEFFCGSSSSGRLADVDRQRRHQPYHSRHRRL
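Detergent-free condition (0.00005% Triton X-100) in acetate buffer pH 5.5 with DTT. 1.5 nM enzyme and compound were pre-mixed 15 min, then 2 uM Z-FR-AMC substrate added; reaction progress from fluorescence change between first and third reads (60 s).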
Cruzain Triton – inhibitors of Trypanosoma cruzi cruzain with detergent; P25779; purified cruzain, Z-FR-AMC fluorescence, 0.01% Triton; Potency, µM, inactives show max response, negative = inhibition, hits mostly inhibitors; 200,000 compounds, 0.43% hits;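 note: plate controls were neutral wells for no effect and buffer without enzyme for full effect; nearly all actives have a fitted effect of over 40% in size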
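Purified cruzain (1.5 nM final) was preincubated with compounds for 15 min at room temperature in 100 mM sodium acetate pH 5.5, 5 mM DTT, 0.01% Triton X-100. Reaction started with 2 uM Z-FR-AMC; AMC fluorescence change over 60 s gave activity.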
NS1 function inh – inhibitors of influenza NS1 protein function; 270,000 compounds, 0.4% hits; Potency, µM (top dose mostly 46.1 µM), inactives show at the highest dose activity, positive = more growth; AID 2326; calls by dose curve; note: actives are rising curves; nearly all actives have a fitted effect of over 50% in size
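Growth recovery, yeast-based: influenza A NS1 expressed in S. cerevisiae causes slow growth, and suppressors are detected by OD600. The parent strain without NS1 is used as positive control.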
* hit, by the source's call; ? = inconclusive; / = no result shown. Many of the other results were omitted from the sample, so hits are more common in it than they were. Unless noted, calls come from the whole dose curve; as a rule, active = well fitted curve in the direction sought with a large enough effect; inconclusive = small, poorly fitted or top-dose-only effect, or another doubt; inactive = no such curve, though single readings can be large; an effect the other way counts as inactive or inconclusive. Potency is the fitted concentration of half-maximal effect.

SMILES | Cruzain inh noDet | Cruzain Triton | NS1 function inh
COc1ccccc1OCCN1CSC(=S)N(C)C1 | 20µM* | ? | -41%
COc1ccc(C(=O)N2CCC3(CCN(C)CC3)CC2)cc1 | -8% | -1% | /
NC(=O)c1ccc(NC(=O)COC(=O)c2cccc(Oc3ccccc3)c2)cc1 | 16µM* | 1% | 13%
Cc1cccc(NC(=S)N/N=C/c2ccc(Cl)c([N+](=O)[O-])c2)c1 | 32µM* | -3% | 8%
CC(C)(C)OC(=O)N[C@@H](Cc1c[nH]c2ccccc12)c1nnc(SCC(N)=O)o1 | 13% | 3% | 2%
COc1ccc(NC(=O)Cn2c(=O)n(Cc3ccc(C(=O)NCc4ccccc4Cl)cc3)c(=O)c3ccccc32)cc1OC | -8% | -1% | /
Cc1ccc2onc(CC(=O)N3CCN(c4ccccc4F)CC3)c2c1 | ? | -7% | /
Oc1c(Cl)c(Cl)c(Cl)c(Cl)c1Cl (tested in a mixture with another compound) | -1% | 1% | /
CC(C)(C)Nc1oc(-c2ccccc2)nc1-c1cccc2ccccc12 | -10% | 4% | /
Cc1ccc2[nH]c(=O)c(CN(CCc3ccccc3)Cc3nnnn3CC3CCCO3)cc2c1 (stereo not given) | 24% | -7% | -12%
CCc1nnc(NC(=O)CSc2nccn2Cc2ccc(F)cc2)s1 | 22% | 3% | /
O=C(NCc1cccc(Cl)c1)c1cc2c(s1)-c1ccccc1SC2 | 25µM* | -6% | /
COCCNc1ncnc2ccc(-c3cccc(OC)c3)cc12 | 0% | 0% | /
O=C(Nc1ccccc1C(F)(F)F)N1CCC2(CC1)Oc1ccccc1C(=O)N2Cc1ccccc1F | -3% | -4% | /
CCc1ccc2oc(-c3cc(NC(=O)c4cc(OC)c(OC)c(OC)c4)ccc3O)nc2c1 | 2% | -2% | /
O=C(NC(=S)Nc1nc2c(s1)CSc1ccccc1-2)c1ccccc1 | 7.9µM* | -5% | -101%
COn1c2c(c3c4no[n+]([O-])c4ccc31)CCCC2 | 20µM* | 1% | -3%
N#C/C(=C\C=C\c1ccccc1[N+](=O)[O-])c1nc(-c2ccc3c(c2)OCO3)cs1 | 20µM* | 2% | 16%
CSc1cccc(-n2cc(-c3ccc4c(c3)OCO4)[nH]c2=O)c1 | 32µM* | -6% | 6%
CC(Sc1nnc(Nc2ccccc2)s1)C(=O)NC1CCCc2ccccc21 (stereo not given) | -12% | -10% | 12%
C[C@@H]1C[C@@H]([C@@H](C)CC2CC(=O)NC(=O)C2)C(=O)[C@@H](C)C1 | -3% | -1% | /
CCCCCCCCCCCCC/C=C/[C@@H](O)[C@H](CO)NCCCCCCCC | -2% | 4% | /
N[C@@H](Cc1ccccc1)P(=O)(O)O | 7% | 2% | -1%
CCc1ccccc1NC(=O)NC(CC)Cn1nnc2ccccc2c1=O (stereo not given) | -7% | -2% | /
O=[N+]([O-])c1ccc(N2CCCC2)cc1N/N=C1\CN2CCC1CC2 | 25µM* | ? | 14%
SMILES | Cruzain inh noDet | Cruzain Triton | NS1 function inh
CC1=C(C)CS(=O)N(c2ccc(S(N)(=O)=O)cc2)C1 (stereo not given) | 16µM* | 16µM* | 6%
Nc1ccc(C(=O)n2c3ccccc3c3ccccc32)cc1 | 25µM* | -12% | 12%
O=C(Nc1cccc(Cl)c1)c1c(O)c2c(n(Cc3ccccc3)c1=O)CCCC2 | 16µM* | 0% | -2%
CCn1c(=O)c2cc(C(=O)N3CCN(c4cccc(OC)c4)CC3)sc2c2ccccc21 | 6% | 0% | /
NC(N)=NCCC[C@H](NC(=O)CC1(CC(=O)N2CCN(C3c4ccccc4NC(=O)c4ccccc43)CC2)CCCC1)C(=O)NCCn1c(=O)n(-c2ccccc2)n(-c2ccccc2)c1=O (stereo not given in full) | 4% | -3% | /
O=C(Nc1nccs1)c1c(O)c2c(n(Cc3ccco3)c1=O)CCCC2 | / | / | 3%
COc1cccc(-c2nn(-c3ccccc3)cc2C(=O)n2nnc3ccccc32)c1 | 32µM* | -14% | 7%
COc1cc(C(=O)Nc2ccc(Oc3ncnc4sc(-c5ccccc5)cc34)cc2)cc(OC)c1OC | 10% | 1% | 4%
c1ccc2cc3c(cc2c1)-c1cccc2cccc-3c12 | -4% | -2% | /
O=C(O)c1cc(C(=O)C(=O)c2cc(C(=O)O)c(O)c3ccccc23)c2ccccc2c1O | -9% | -14% | -1%
CCOC(=O)c1c(C)[nH]c(CCC(=O)Nc2ccc(Cl)cc2C)c1C | 4% | 1% | /
[O-]/[N+](=N\O)c1ccccc1 | 7% | -2% | /
CCOC(=O)C1=C(C)N=C2c3ccccc3C(=O)C2C1c1ccc(Cl)cc1 (stereo not given) | -7% | -5% | 21%
O=C(Nc1nc2c(s1)CCCC2)c1cccnc1 | -12% | -5% | 0%
COCc1cc(=O)[nH]c(Nc2nc(C)c3cc(OC)ccc3n2)n1 | 8% | 0% | 0%
O=C(COC(=O)/C=C/c1ccccc1[N+](=O)[O-])Nc1ccc(OCc2ccccc2)cc1 | 25µM* | 3% | 14%
Cn1cc(SCC(=O)Nc2ccc3c(c2)OCO3)c2ccccc21 | -17% | -6% | -81%
Cc1c(C)n(Cc2ccccc2)c2ccc(C(=O)NCc3ccc(OC(C)C)cc3)cc12 | 25µM* | 2% | /
COc1cc(NC(=O)CN2CCN(c3ccccc3F)CC2)c(C)cc1[N+](=O)[O-] | 25µM* | 2% | 13%
COC(=O)CSc1nnc([C@H](CC(C)C)NC(=O)OC(C)(C)C)o1 | -24% | ? | -1%
CC(C)N=C(NC#N)SCc1ccc(F)cc1 | 9% | 3% | -96%
Cc1ccc(Cl)cc1-n1c(=O)c2sc3ccccc3c2n(Cc2ccccc2)c1=O | 1% | -1% | /
CCn1c2ccccc2c2cc(NC(=O)c3cccc([N+](=O)[O-])c3)ccc21 | -4% | 4% | 4%
CC(=O)NCCNc1nc(-c2cccnc2)nc2ccccc12 | 4% | -1% | /
CS(=O)(=O)c1ccc(CNC(=O)[C@H]2C[C@@H]2[C@H](NP(=O)(c2ccccc2)c2ccccc2)c2ccccc2)cc1 | ? | -4% | /
SMILES | Cruzain inh noDet | Cruzain Triton | NS1 function inh
Cc1onc(-c2ccccc2Cl)c1C(=O)Nc1nc2c(s1)CCCC2 | 25µM* | -1% | -12%
Cc1cccc(C(=O)NCCc2nc3ccccc3n2Cc2ccc(Cl)cc2)c1 | ? | 7.9µM* | /
CC(=O)c1cccc(NC(=O)C(CC(C)C)NS(=O)(=O)c2ccc3c(c2)CCN3C(C)=O)c1 (stereo not given) | -1% | -3% | /
Oc1ccc(Br)cc1-c1cc(-c2ccccc2Cl)[nH]n1 | / | / | -1%
Cc1ccc(-n2c(C)cc(/C=C3/C(=N)N4C(c5ccccc5)=CSC4=NC3=O)c2C)cc1 | 6.3µM* | 1% | 11%
CN(C(=O)Cn1cc(S(=O)(=O)N2CCN(c3ccccc3F)CC2)c2ccccc2c1=O)c1ccc(Cl)cc1 | -29% | -4% | /
COc1ccccc1C(=O)Nc1ccc(Oc2ncnc3sc(-c4ccccc4)cc23)cc1 | 6.3µM* | 2% | 1%

Screens: PubChem BioAssay, National Center for Advancing Translational Sciences (NCATS)
